Our source for the residual activity values is ChEMBL document CHEMBL2218924, “A broad activity screen in support of a chemogenomic map for kinase signalling research and drug discovery” (Biochem J, 2013).

In assay [1] the target is T1, Protein kinase C epsilon type (Homo sapiens) (UniProt Q02156).
T1 sequence (whole entry): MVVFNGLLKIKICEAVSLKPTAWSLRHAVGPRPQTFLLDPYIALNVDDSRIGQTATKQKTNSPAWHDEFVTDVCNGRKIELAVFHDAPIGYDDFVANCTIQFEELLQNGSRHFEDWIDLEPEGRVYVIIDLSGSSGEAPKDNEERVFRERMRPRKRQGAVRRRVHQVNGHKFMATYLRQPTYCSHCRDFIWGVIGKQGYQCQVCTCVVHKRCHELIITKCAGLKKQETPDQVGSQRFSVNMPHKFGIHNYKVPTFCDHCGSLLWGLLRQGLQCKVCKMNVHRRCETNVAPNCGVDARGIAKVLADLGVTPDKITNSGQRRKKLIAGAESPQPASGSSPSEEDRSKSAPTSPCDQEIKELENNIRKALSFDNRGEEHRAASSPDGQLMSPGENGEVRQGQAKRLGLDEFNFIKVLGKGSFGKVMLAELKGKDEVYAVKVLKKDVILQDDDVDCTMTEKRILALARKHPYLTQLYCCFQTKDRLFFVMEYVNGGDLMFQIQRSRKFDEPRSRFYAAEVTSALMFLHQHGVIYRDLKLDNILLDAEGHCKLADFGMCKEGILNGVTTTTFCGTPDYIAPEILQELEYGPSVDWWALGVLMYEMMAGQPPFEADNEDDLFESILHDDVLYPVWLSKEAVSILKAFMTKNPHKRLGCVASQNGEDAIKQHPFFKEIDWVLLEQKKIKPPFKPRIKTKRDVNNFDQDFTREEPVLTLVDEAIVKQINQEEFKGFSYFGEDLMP
Conditions: at 1 µM.

Assay [2] addresses T1, Protein kinase C epsilon type (Homo sapiens). The settings on record: at 10 µM.
The target of assay [3] is Protein kinase C delta type (Homo sapiens) (UniProt Q05655). The settings on record: at 10 µM.
Chain of Protein kinase C delta type (Homo sapiens) (Q05655 whole entry, looked up): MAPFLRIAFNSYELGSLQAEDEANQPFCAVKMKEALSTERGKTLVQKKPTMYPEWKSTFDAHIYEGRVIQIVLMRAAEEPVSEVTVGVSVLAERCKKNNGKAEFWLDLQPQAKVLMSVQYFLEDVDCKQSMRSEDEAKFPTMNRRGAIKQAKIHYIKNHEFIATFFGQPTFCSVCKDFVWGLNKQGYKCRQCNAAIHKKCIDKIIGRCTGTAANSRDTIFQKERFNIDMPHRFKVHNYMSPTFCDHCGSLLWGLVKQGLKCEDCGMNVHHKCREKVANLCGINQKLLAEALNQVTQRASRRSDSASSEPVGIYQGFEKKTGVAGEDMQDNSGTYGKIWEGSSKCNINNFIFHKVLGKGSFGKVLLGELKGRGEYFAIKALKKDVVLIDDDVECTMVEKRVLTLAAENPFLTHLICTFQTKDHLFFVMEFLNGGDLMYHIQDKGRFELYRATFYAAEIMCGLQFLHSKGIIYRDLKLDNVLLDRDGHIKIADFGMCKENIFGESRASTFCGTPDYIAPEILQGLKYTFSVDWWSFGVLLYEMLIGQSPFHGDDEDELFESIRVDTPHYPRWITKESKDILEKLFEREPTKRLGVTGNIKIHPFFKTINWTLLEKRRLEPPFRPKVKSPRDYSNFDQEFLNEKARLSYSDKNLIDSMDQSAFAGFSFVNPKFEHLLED

As for `COc1cc(OC)c(/C=C2\C(=O)Nc3ccccc32)c(OC)c1`, the results for the residual activity in assay [1] and in assay [2] were 95% and 107%, respectively.
Take `O=[N+]([O-])/C=C/c1ccc2c(c1)OCO2`: the values for the residual activity in assay [3], in assay [1] and in assay [2] were 95%, 81% and 81%, respectively.
On to `O=C1Nc2ccc3ncsc3c2/C1=C/c1c[nH]cn1`, for which the results for the residual activity in assay [3], in assay [1] and in assay [2] were 5%, 27% and 9%, respectively.
`CC(C)[C@H](CO)Nc1nc(Nc2cccc(Cl)c2)c2ncn(C(C)C)c2n1`: in assay [2], the residual activity (usually the signal under treatment as a percentage of the control signal) worked out at 92%.
On the same count and under the same terms, to `c1cc(-c2cnn3cc(-c4ccc(OCCN5CCCCC5)cc4)cnc23)ccn1` belongs 103%.
As to `C[S+]([O-])c1ccc(-c2nc(-c3ccc(F)cc3)c(-c3ccncc3)[nH]2)cc1` (centres undefined), the residual activity in assay [3] was 105%; in assay [1] it was 125%; in assay [2] it was 105%.
For the molecule `CCn1cnc2c(Nc3cccc(Cl)c3)nc(N[C@@H]3CCCC[C@@H]3N)nc21`, the residual activity in assay [3] stood at 59%; in assay [1], 100%; in assay [2] it was 80%.
In the same order, the values of `COc1cc2ncnc(Nc3ccc(OCc4ccccc4)cc3)c2cc1OC` are 106%, 104% and 119%.
With `CC(C)(C)c1cc(C=C(C#N)C#N)cc(Br)c1O`, the residual activity in assay [3] worked out at 97%; in assay [1], 108%.
For the molecule `COc1ccc2c(c[n+](C)c3c4cc5c(cc4ccc23)OCO5)c1OC`, the results for the residual activity in assay [1] and in assay [2] were 88% and 78%, respectively.
Consider `COC(=O)[C@@]1(O)C[C@H]2O[C@]1(C)n1c3ccccc3c3c4c(c5c6ccccc6n2c5c31)C(=O)NC4`, for which the results for the residual activity in assay [3], in assay [1] and in assay [2] were 3%, 51% and 10%, respectively.
In the same order, the values of `O=c1[nH]c2ccccc2n1C1CCN(Cc2ccc(-c3nc4cc5[nH]cnc5cc4nc3-c3ccccc3)cc2)CC1` are 111%, 87% and 100%.
In the same order, the values of `CCc1nc(-c2ccc(OC)cc2)[nH]c1-c1ccncc1` are 105%, 104% and 109%.
Regarding `COc1ccc2c(c1)/C(=C/c1cnc[nH]1)C(=O)N2`, the residual activity worked out at 61% in assay [3] and 80% in assay [2].
